A word on the AC50: it is the midpoint of the concentration-response curve, whichever way the signal moves.

Structures are written as SMILES. Records with an inconclusive call do not appear. Calls of active or inactive are those of the source. How the source made its calls: active means hit-call score of the fitted dose curve at least 0.9, where 1 is the maximum; inconclusive means response in the unintended direction; inactive means score below 0.9.

Assay [1] concerns the target Cellular tumor antigen p53 (Homo sapiens) (UniProt P04637). The experiment in a line: TOX21_p53_BLA_p5_ratio: Tox21 HCT-116 p53 Agonism Beta-lactamase Assay, Ratio, Phase 5 (AID 2283599). An outline of the steps:
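Beta-lactamase reporter ratio (blue 460 nm over green 530 nm, 405 nm excitation) after 2 h CCF4-AM loading, in HCT-116 cells exposed 16 h at 37 C to compounds pinned at 217-fold dilution. Increases relative to DMSO baseline scored.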

Assay [2] in a line: TOX21_p53_BLA_p5_viability: Viability Assessment in the Tox21 HCT-116 p53 Agonism Beta-lactamase Assay, Phase 5 (AID 2283600). In outline: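 Decreased CellTiter-Glo luminescence denotes lost viability. Exposure: 16 h at 37C, 5% CO2, with compounds from DMSO stocks diluted 217-fold in wells of 4000 cells.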
The target in assay [3] is Cellular tumor antigen p53 (Homo sapiens) (UniProt P04637). Kind of assay: TOX21_p53_BLA_p4_ratio: Tox21 HCT-116 p53 Agonism Beta-lactamase Assay, Ratio, Phase 4 (AID 2283601). In outline:
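Signal is the blue/green (460nm/530nm) ratio of cleaved versus uncleaved CCF4-AM substrate, read after 2 h substrate loading. Cells were HCT116 carrying the p53-responsive beta-lactamase reporter, dosed 16 h at 37C, 5% CO2; CellTiter-Glo measured in parallel.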

A short description of assay [4]: TOX21_p53_BLA_p4_viability: Viability Assessment in the Tox21 HCT-116 p53 Agonism Beta-lactamase Assay, Phase 4 (AID 2283597).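 Further: hits lower the luminescence signal meaning cytotoxicity.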 An outline of the steps:
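4000 HCT116 cells per well; 5 h attachment; compounds from DMSO, 217-fold dilution; 16 h at 37C. Then CCF4-AM, 2 h RT, followed by CellTiter-Glo, 30 min RT, luminescence. Decrease = cytotoxicity.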

Assay [5] can be described thus: Tanguay_ZF_120hpf_MORT_legacy: (Legacy) Oregon State University Tanguay Lab 120 Hour Post-fertilization zebrafish Assay for Mortality (AID 2283633). In outline: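 Dechorionated Tropical 5D wild-type zebrafish embryos, one per well from 6 hpf, static exposure in 0.64% DMSO at 28C until 120 hpf. Mortality scored as binary by brightfield microscopy at 24 and 120 hpf.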

Assay [6] in a line: Tanguay_ZF_120hpf_YSE_legacy: (Legacy) Oregon State University Tanguay Lab 120 Hour Post-fertilization zebrafish Assay for Yolk Sac Edema (AID 2283634). In outline:
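Dechorionated Tropical 5D wild-type zebrafish embryos were exposed statically, one per well, from 6 to 120 hpf at 28C in 0.64% DMSO. Yolk sac edema was scored present/absent by brightfield at 120 hpf, and dead embryos were excluded.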

The nature of assay [7]: Tanguay_ZF_120hpf_AXIS_legacy: (Legacy) Oregon State University Tanguay Lab 120 Hour Post-fertilization zebrafish Assay for Body Axis Malformation (AID 2283635). An outline of the steps: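 Dechorionated wild-type Tropical 5D zebrafish embryos, one per well, statically exposed from 6 hpf to 120 hpf at 28C in 0.64% DMSO final. Body axis malformation scored present/absent by brightfield microscopy at 120 hpf; dead embryos excluded.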

A short description of assay [8]: Tanguay_ZF_120hpf_SNOU_legacy: (Legacy) Oregon State University Tanguay Lab 120 Hour Post-fertilization zebrafish Assay for Snout Malformation (AID 2283637). In outline:
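Binary snout-malformation call at 120 hpf in wild-type 5D embryos, chorion removed by pronase, under static exposure from 6 hpf at 28C (0.64% DMSO). Embryos dying by 24 or 120 hpf excluded.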

The nature of assay [9]: Tanguay_ZF_120hpf_JAW_legacy: (Legacy) Oregon State University Tanguay Lab 120 Hour Post-fertilization zebrafish Assay for Jaw Malformation (AID 2283638). An outline of the steps:
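Dechorionated Tropical 5D wild-type zebrafish embryos, one per well, exposed statically from 6 hpf to 120 hpf at 28C in 0.64% DMSO. Jaw malformation was scored by brightfield microscopy as present or absent. It was not scored in dead embryos.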

Chain of Cellular tumor antigen p53 (Homo sapiens) (P04637 whole entry, looked up): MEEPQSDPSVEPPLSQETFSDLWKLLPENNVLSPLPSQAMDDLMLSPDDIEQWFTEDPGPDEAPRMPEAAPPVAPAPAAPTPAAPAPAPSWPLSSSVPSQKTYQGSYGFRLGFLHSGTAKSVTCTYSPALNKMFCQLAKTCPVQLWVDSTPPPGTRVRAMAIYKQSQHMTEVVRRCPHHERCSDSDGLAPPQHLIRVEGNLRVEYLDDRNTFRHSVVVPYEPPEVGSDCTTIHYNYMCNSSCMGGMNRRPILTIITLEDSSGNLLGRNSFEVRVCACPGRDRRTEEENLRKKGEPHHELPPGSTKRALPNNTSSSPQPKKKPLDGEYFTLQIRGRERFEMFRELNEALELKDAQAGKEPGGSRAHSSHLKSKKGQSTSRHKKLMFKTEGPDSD

For `CC(=O)OC(C)c1ccccc1` (stereo not given), the result in [1], in [2] and in [3] was inactive.

Consider `CCCCCCCCCCCCC`, for which the result in assay [1], in assay [2] and in assay [3] was inactive.

`C=CC(=O)OCCCCCCCCCC`: the outcome in [1], in assay [2] and in assay [3] was inactive.

For `CC(=O)C(C)C`, the outcome in assay [1], in assay [2] and in assay [3] was inactive.

For `Cc1ccc(S(=O)(=O)N=C=O)cc1`, the result in assay [1], in assay [2] and in assay [3] was inactive.

For the compound `Oc1ccccc1Cc1ccccc1O`, the compound was classed as inactive in [4] and in assay [3].

Turning to `CCCCNS(=O)(=O)c1ccc(C)cc1`, the result in assay [4] and in [3] was inactive.

Consider `CCCc1ccc(O)c(OC)c1`, for which the outcome in [1], in assay [2] and in assay [3] was inactive.

As for `CCCCCCCCCCCC(=O)OCC`, the outcome in assay [1], in assay [2] and in [3] was inactive.

Take `CC(C)c1cc(C(C)C)cc(C(C)C)c1`: the call in [4] and in assay [3] was inactive.

As to `O=C(O)C1CCC(C(=O)O)CC1` (stereo not given), the AC50 in [4] is 82.4 µM (active); in [3], 85.8 µM (active).

Consider `CCCC1CCCC(=O)O1` (stereo not given), for which the outcome in assay [1], in assay [2] and in assay [3] was inactive.

As for `O=C(O)c1cc(O)c2ccccc2c1O`, the result in assay [1], in assay [2] and in [3] was inactive.

In the case of `NNS(=O)(=O)c1ccc(Oc2ccc(S(=O)(=O)NN)cc2)cc1`, the outcome in assay [1], in assay [2] and in assay [3] was inactive.

Take `Fc1ccc(Br)cc1`: the result in assay [4] and in [3] was inactive.

On to `c1ccc2c(c1)[nH]c1ccccc12`, for which the outcome in [1], in assay [2] and in [3] was inactive.

With `CCC1COC(=O)O1` (stereo not given), the result in assay [2] and in assay [3] was inactive.

In the case of `CC1CC(=O)CC(C)(C)C1` (stereo not given), the outcome in [1], in [2] and in assay [3] was inactive.

As for `CC12CCC(CC1)C(C)(C)O2`, the outcome in [3] was inactive.

As to `c1ccc2cnccc2c1`, the outcome in [3] was inactive.

With `COc1ccc(C(=O)c2ccccc2)c(O)c1`, the compound was called inactive in assay [2] and in [3].

Turning to `O=S(=O)(O)c1ccc(Nc2nc(Nc3ccc(C=Cc4ccc(Nc5nc(Nc6ccc(S(=O)(=O)O)cc6)nc(N(CCO)CCO)n5)cc4S(=O)(=O)O)c(S(=O)(=O)O)c3)nc(N(CCO)CCO)n2)cc1`, the concentration at half-maximal activity (AC50) in [1] was 42.6 µM (active); in assay [3] it was 37.1 µM (active).

With `CCCCCCCCCCCC(C)=O`, the compound was called inactive in assay [2] and in [3].

Regarding `CCOC(=O)c1ccc(C)cc1`, the outcome in assay [3] was inactive.

Regarding `COC(=O)c1ccccc1C`, the compound was called inactive in [2] and in assay [3].

With `CC(C)(C)C1CCC(=O)CC1`, the compound was classed as inactive in assay [2] and in assay [3].

As for `C[Si]1(C)O[Si](C)(C)O[Si](C)(C)O[Si](C)(C)O[Si](C)(C)O1`, the compound was called inactive in assay [2] and in assay [3].

As for `Nc1ncnc2nc[nH]c12`, the outcome in assay [1] and in [3] was inactive.

As for `C=CCNCC=C`, the outcome in assay [2] and in assay [3] was inactive.

Regarding `Cc1ccccc1CCO`, the outcome in assay [1] and in [3] was inactive.

On to `CC(C)C(=O)OCCOc1ccccc1`, for which the result in [1], in assay [2] and in assay [3] was inactive.

For `OCCCc1ccccc1`, the outcome in assay [1] and in assay [3] was inactive.

In the case of `O=C(O)CC(C(=O)O)S(=O)(=O)O` (stereo not given), the compound was classed as inactive in assay [2] and in assay [3].

For the compound `Cc1ccc([N+](=O)[O-])cc1N`, the result in assay [1], in [2], in [3], in [5], in [6] and in assay [7] was inactive. The compound was called inactive in assay [8] and in [9].

On to `CC1OC(=O)C(C)OC1=O` (stereo not given), for which the call in assay [2] was inactive.

In the case of `CC(=O)CCC=C(C)C`, the call in assay [2] and in assay [3] was inactive.

`CCc1occc(=O)c1O`: in assay [2], the compound was classed as inactive.

As to `CO[Si](CCCS)(OC)OC`, the result in assay [2] and in assay [3] was inactive.

For the compound `CC1=CC(C)C(C=O)CC1` (stereo not given), the result in [1] and in [3] was inactive.

Consider `CCC(C)(O)CCCC(C)C` (stereo not given), for which the compound was classed as inactive in [2] and in [3].

Take `Nc1ccc(C(=O)O)cc1`: the outcome in assay [1], in assay [2], in [3], in assay [5], in assay [7] and in assay [8] was inactive. The compound was called inactive in [9].

For `CCOC(=O)/C=C\C(=O)OCC`, the call in [2] and in [3] was inactive.

Consider `O=C(C=Cc1ccccc1)OCCc1ccccc1`, for which the call in assay [2] and in [3] was inactive.

As to `CC1=CC=C(C(C)C)CC1`, the compound was called inactive in assay [2].

Consider `O=C1CCCCCCCCCCC1`, for which the result in assay [2] and in [3] was inactive.

Regarding `CC(C)OC(=O)c1ccccc1`, the outcome in assay [3] was inactive.

For the compound `CC(C)=CCCC(C)=CC#N`, the result in assay [1] and in assay [3] was inactive.

Regarding `O=C(O)CCCC(=O)O`, the outcome in assay [2] and in [3] was inactive.

Regarding `C=CC(=O)OCC(C)OCC(C)OCC(C)OC(=O)C=C` (stereo not given), the result in assay [1] and in assay [3] was inactive.

Values taken from PubChem BioAssay (EPA / NIEHS).
